Measurements from PubChem BioAssay (Tox21).
Records with an inconclusive call do not appear. Where a call stands in place of a potency, no number is given. Calls of active or inactive are those of the source. Calls follow the shape of the dose curve; as a rule, active = well fitted curve in the direction sought with a large enough effect in the repeat runs; inconclusive = weak or mixed curves; inactive = no such curve, though single readings can be large; an effect the other way counts as inactive or inconclusive.

Assay: qHTS RealTime-Glo MT Cell Viability Assay in HepG2 cells - 0 hour (AID 1224889); also: nearly all actives have a fitted effect of over 50% in size
Conditions: RealTime-Glo luminescence; series mostly up to 76.8 µM
Summary of the method: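 HepG2 cells (600/well) were dispensed with RealTime-Glo reagents, incubated 5 h at 37 °C, then treated with compounds in DMSO for up to 40 h. Nonlytic NanoLuc luminescence reflecting viable cells was read at each stated time point.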

| Compound | Potency |
| --- | --- |
| N=C(N)S(=O)O | inactive |
| CC[C@@]1(c2ccccc2)NC(=O)N(C)C1=O | inactive |
| CC(=O)Oc1ccc(C(C)=O)cc1 | inactive |
| Cc1ccc(N)nc1 | inactive |
| CCCOc1ccc(C(=O)OCCN(CC)CC)cc1N | inactive |
| CCCCCCC(O)CO (centres undefined) | inactive |
| CC(=O)OC/C=C(/C)CCC=C(C)C | inactive |
| CC(C)(C)OC(=O)c1ccccc1C(=O)O | inactive |
| CC1=C(O)C(=O)CO1 | inactive |
| O=C(O)Cc1ccccc1Oc1ccc(Cl)cc1Cl | inactive |
| O=c1c(O)c(O)c1=O | inactive |
| NCC1CCC(C(=O)Oc2ccc(CCC(=O)O)cc2)CC1 (centres undefined) | inactive |
| Cc1cc(=O)oc2cc(O[C@@H]3SC[C@@H](O)[C@H](O)[C@H]3O)ccc12 | inactive |
| CO/N=C(\C(=O)O)c1csc(NC(=O)CCl)n1 | inactive |
| C=CCN1CCc2nc(N)sc2CC1 | inactive |
| COc1ccc2cc(CCC(C)=O)ccc2c1 | inactive |
| CCCCCCCCC1CO1 (centres undefined) | inactive |
| Cc1nc2ccc(Cl)cc2[nH]1 | inactive |
| CC(C)c1cc(C(C)C)cc(C(C)C)c1 | inactive |

| Compound | Potency |
| --- | --- |
| COC(=O)c1ccc(NC(C)=O)cc1OC | inactive |
| O=S(=O)(O)c1ccc(Cl)cc1 | inactive |
| C=COCCCCO | inactive |
| C/C(=N\O)c1ccc(OCC(=O)N2CCCCC2)cc1 | inactive |
| Cc1cccc(N)n1 | inactive |
| CCCCCCCCCCCC(C)=O | inactive |
| CN(C)CCc1c[nH]c2ccc(C[C@H]3COC(=O)N3)cc12 | inactive |
| CC(=O)/C=C/C=C1/C2CCC(C2)C1(C)C (centres undefined) | inactive |
| Cc1ccc(O)c([N+](=O)[O-])c1 | inactive |
| CCCCN=C(N)N=C(N)N | inactive |
| CN(C)CCC[C@@]1(c2ccc(F)cc2)OCc2cc(C#N)ccc21 | inactive |
| O=C(O)P(=O)(O)O | inactive |
| CC(=O)SCC(CC(=O)c1ccc(C)cc1)C(=O)O (centres undefined) | inactive |
| CC(C)(C)C(=O)CCc1ccc(Cl)cc1 | inactive |
| Nc1ccc(C(=O)NCC(=O)O)cc1 | inactive |
| NC(=O)CC[C@@H](N)C(=O)O | inactive |
| C[n+]1ccccc1/C=N/O | inactive |
| COc1cc2nc(N3CCN(C(=O)C4CCCO4)CC3)nc(N)c2cc1OC (centres undefined) | inactive |
| COc1cnc(NS(=O)(=O)c2ccc(N)cc2)nc1 | inactive |

Assay: A CellTox Green Cytotoxicity Assay to monitor cytotoxicity in HepG2 cells - 8 hour (AID 1224890); also: nearly all actives have a fitted effect of over 45% in size
Conditions: CellTox Green fluorescence; series mostly up to 76.8 µM
Summary of the method: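 Fluorescent DNA-binding dye, 600 HepG2 cells/well, 5 h preincubation then compound in DMSO; same plates read at 0–40 h, 37 C.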

| Compound | Potency |
| --- | --- |
| N=C(N)S(=O)O | inactive |
| CC[C@@]1(c2ccccc2)NC(=O)N(C)C1=O | inactive |
| CC(=O)Oc1ccc(C(C)=O)cc1 | inactive |
| Cc1ccc(N)nc1 | inactive |
| CCCOc1ccc(C(=O)OCCN(CC)CC)cc1N | inactive |
| CCCCCCC(O)CO (centres undefined) | inactive |
| CC(=O)OC/C=C(/C)CCC=C(C)C | inactive |
| CC(C)(C)OC(=O)c1ccccc1C(=O)O | inactive |
| CC1=C(O)C(=O)CO1 | inactive |
| O=C(O)Cc1ccccc1Oc1ccc(Cl)cc1Cl | inactive |
| O=c1c(O)c(O)c1=O | inactive |
| NCC1CCC(C(=O)Oc2ccc(CCC(=O)O)cc2)CC1 (centres undefined) | inactive |
| Cc1cc(=O)oc2cc(O[C@@H]3SC[C@@H](O)[C@H](O)[C@H]3O)ccc12 | inactive |
| CO/N=C(\C(=O)O)c1csc(NC(=O)CCl)n1 | inactive |
| C=CCN1CCc2nc(N)sc2CC1 | inactive |
| COc1ccc2cc(CCC(C)=O)ccc2c1 | inactive |
| CCCCCCCCC1CO1 (centres undefined) | inactive |
| Cc1nc2ccc(Cl)cc2[nH]1 | inactive |
| CC(C)c1cc(C(C)C)cc(C(C)C)c1 | inactive |

| Compound | Potency |
| --- | --- |
| COC(=O)c1ccc(NC(C)=O)cc1OC | inactive |
| O=S(=O)(O)c1ccc(Cl)cc1 | inactive |
| C=COCCCCO | inactive |
| C/C(=N\O)c1ccc(OCC(=O)N2CCCCC2)cc1 | inactive |
| Cc1cccc(N)n1 | inactive |
| CCCCCCCCCCCC(C)=O | inactive |
| CN(C)CCc1c[nH]c2ccc(C[C@H]3COC(=O)N3)cc12 | inactive |
| CC(=O)/C=C/C=C1/C2CCC(C2)C1(C)C (centres undefined) | inactive |
| Cc1ccc(O)c([N+](=O)[O-])c1 | inactive |
| CCCCN=C(N)N=C(N)N | inactive |
| CN(C)CCC[C@@]1(c2ccc(F)cc2)OCc2cc(C#N)ccc21 | inactive |
| O=C(O)P(=O)(O)O | inactive |
| CC(=O)SCC(CC(=O)c1ccc(C)cc1)C(=O)O (centres undefined) | inactive |
| CC(C)(C)C(=O)CCc1ccc(Cl)cc1 | inactive |
| Nc1ccc(C(=O)NCC(=O)O)cc1 | inactive |
| NC(=O)CC[C@@H](N)C(=O)O | inactive |
| C[n+]1ccccc1/C=N/O | inactive |
| COc1cc2nc(N3CCN(C(=O)C4CCCO4)CC3)nc(N)c2cc1OC (centres undefined) | inactive |
| COc1cnc(NS(=O)(=O)c2ccc(N)cc2)nc1 | inactive |

Assay: qHTS assay to identify small molecule antagonists of the estrogen receptor alpha (ER-alpha) signaling pathway using the BG1 cell line in the presence of 0.1 nM 17-beta-estradiol - cell viability counter screen (AID 1259241); also: nearly all actives have a fitted effect of over 40% in size
Conditions: VM7Luc4E2 (BG1) viability, CellTiter-Fluor protease, 22 h, 0.1 nM estradiol agonist added; series mostly up to 92.4 µM
Summary of the method: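 The cell line endogenously expresses full-length ER-alpha and carries four EREs driving luciferase. Cells are cultured 5 days hormone-free, treated 22 hr with compounds and 0.1 nM estradiol, then viability is read by fluorescence.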

| Compound | outcome |
| --- | --- |
| N=C(N)S(=O)O | inactive |
| CC[C@@]1(c2ccccc2)NC(=O)N(C)C1=O | inactive |
| CC(=O)Oc1ccc(C(C)=O)cc1 | inactive |
| Cc1ccc(N)nc1 | inactive |
| CCCOc1ccc(C(=O)OCCN(CC)CC)cc1N | inactive |
| CCCCCCC(O)CO (centres undefined) | inactive |
| CC(=O)OC/C=C(/C)CCC=C(C)C | inactive |
| CC(C)(C)OC(=O)c1ccccc1C(=O)O | inactive |
| CC1=C(O)C(=O)CO1 | inactive |
| O=C(O)Cc1ccccc1Oc1ccc(Cl)cc1Cl | inactive |
| O=c1c(O)c(O)c1=O | inactive |
| NCC1CCC(C(=O)Oc2ccc(CCC(=O)O)cc2)CC1 (centres undefined) | inactive |
| Cc1cc(=O)oc2cc(O[C@@H]3SC[C@@H](O)[C@H](O)[C@H]3O)ccc12 | inactive |
| CO/N=C(\C(=O)O)c1csc(NC(=O)CCl)n1 | inactive |
| C=CCN1CCc2nc(N)sc2CC1 | inactive |
| COc1ccc2cc(CCC(C)=O)ccc2c1 | inactive |
| CCCCCCCCC1CO1 (centres undefined) | inactive |
| Cc1nc2ccc(Cl)cc2[nH]1 | inactive |
| CC(C)c1cc(C(C)C)cc(C(C)C)c1 | inactive |

| Compound | outcome |
| --- | --- |
| COC(=O)c1ccc(NC(C)=O)cc1OC | inactive |
| O=S(=O)(O)c1ccc(Cl)cc1 | inactive |
| C=COCCCCO | inactive |
| C/C(=N\O)c1ccc(OCC(=O)N2CCCCC2)cc1 | inactive |
| Cc1cccc(N)n1 | inactive |
| CCCCCCCCCCCC(C)=O | inactive |
| CN(C)CCc1c[nH]c2ccc(C[C@H]3COC(=O)N3)cc12 | inactive |
| CC(=O)/C=C/C=C1/C2CCC(C2)C1(C)C (centres undefined) | inactive |
| Cc1ccc(O)c([N+](=O)[O-])c1 | inactive |
| CCCCN=C(N)N=C(N)N | inactive |
| CN(C)CCC[C@@]1(c2ccc(F)cc2)OCc2cc(C#N)ccc21 | inactive |
| O=C(O)P(=O)(O)O | inactive |
| CC(=O)SCC(CC(=O)c1ccc(C)cc1)C(=O)O (centres undefined) | inactive |
| CC(C)(C)C(=O)CCc1ccc(Cl)cc1 | inactive |
| Nc1ccc(C(=O)NCC(=O)O)cc1 | inactive |
| NC(=O)CC[C@@H](N)C(=O)O | inactive |
| C[n+]1ccccc1/C=N/O | inactive |
| COc1cc2nc(N3CCN(C(=O)C4CCCO4)CC3)nc(N)c2cc1OC (centres undefined) | inactive |
| COc1cnc(NS(=O)(=O)c2ccc(N)cc2)nc1 | inactive |
